Screen size: about 420,000 compounds; about 64,000 (15%) were called active. Inconclusive results (about 27%) are left out. Calls follow the shape of the dose curve; as a rule, active = well fitted inhibition curve with a large enough effect; inconclusive = small, poorly fitted or top-dose-only effect; inactive = flat fitted curve, though single readings scatter. The list is a sample of the results. Entries that show only a call come without a potency.
Potency is read from the fitted curve at half-maximal effect.

The assay in a line: qHTS for Inhibitors of human tyrosyl-DNA phosphodiesterase 1 (TDP1): qHTS in cells in absence of CPT. Also: nearly all actives have a fitted effect of over 55% in size. The conditions noted are these: DT40 Tdp1-/- hTDP1 cells, no CPT, ATP luminescence, 48 h; activity change, negative = growth inhibition: at 46.2 µM (top of the series). Put shortly: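 Chicken DT40 Tdp1-/- cells complemented with human TDP1, screened without camptothecin (DMSO vehicle only), 400 cells/well. Compounds pin-transferred, cells incubated at 37 °C for at least 48 hr. Growth read as ATP-dependent luminescence (CellTiter-Glo, 30 min at RT).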
Consider `COc1ccc(NC(=S)Nc2ccccc2Cl)cn1`, for which the Potency result is “inactive”.

As to `Cc1cc(NC(=O)CSCC(=O)NC(C)c2ccccc2)no1` (centres undefined), the Potency result is “inactive”. As for `COc1ccccc1CNc1cc(-c2ccccc2CN(C)C)ncn1`, the Potency entry is “inactive”. As for `COc1ccc(CCOC(=O)CNC(=O)c2ccc(Cl)cc2Cl)cc1`, the Potency entry is “inactive”. For the molecule `N#Cc1cccc(CSc2nnc(CCCO)n2-c2ccccc2)c1`, the Potency result was “inactive”. On to `COc1cc(CN(C(=O)c2ccccc2Br)c2ccccn2)cc(OC)c1OC`, for which the Potency is 13 µM (active). Then `CC(=O)C[C@H](O)CC(=O)[C@@H]1OC(=O)[C@@H](C)C/C=C\Cc2ccccc21`, with “inactive”; and `CCN(CCn1cccn1)C(=O)CC1C(=O)NCCN1Cc1cccc(OC)c1OC` (centres undefined), with “inactive”; and `COC(=O)CSc1nnc(NC(=O)CCc2ccccc2)s1`, with “inactive”. On to `CSc1ccccc1NC(=O)c1cc(Cl)sc1Cl`, for which the Potency entry was “inactive”. For the molecule `C=CCNC(=O)c1ccc(C)c(Br)c1`, the Potency entry is “inactive”. With `CCCNC(=O)CCn1cc(-c2ccc(OC)cc2)nc1CCN`, the Potency entry was “inactive”.

Turning to `CCS(=O)(=O)c1ccc(O)c(NC(=O)COc2ccc(Cl)cc2)c1`, the Potency entry is “inactive”. For the molecule `COc1ccccc1NC(=O)c1cc(N2C(=O)C3C4CCC(C4)C3C2=O)ccc1Cl` (centres undefined), the Potency result is “inactive”. For `COc1cc(-c2cc3n(C)c(C)c(CCC(=O)Nc4ccc(F)cc4)c(=O)n3n2)cc(OC)c1OC`, the Potency result is “inactive”. Consider `CCSc1ncc(Cl)c(C(=O)Nc2cc(C)ccc2C)n1`, for which the Potency result is “inactive”. Turning to `COCCCN1C(=O)C(CC(=O)NCc2cccs2)CC(C(=O)N2CCOCC2)=C1C` (centres undefined), the Potency result was “inactive”.

On to `Cc1ccc(C)c(NC(=O)COC(=O)CSc2ccccc2)c1`, for which the Potency entry was “inactive”.

Take `CCCc1cc(=O)oc2c(C)c(OCC(=O)Nc3ccccn3)ccc12`: the Potency entry was “inactive”. With `CN1CCN(C(CNC(=O)c2ccccc2F)c2ccc3c(c2)OCO3)CC1` (centres undefined), the Potency result is “inactive”.

For the molecule `CCS(=O)(=O)c1ccc(-c2cccc(NC(=O)c3ccc(Br)o3)c2)nn1`, the Potency entry was “inactive”. In the case of `CCCCCC1CC(COc2ccccc2)OC1=O` (centres undefined), the Potency result is “inactive”.

Regarding `CC1CCN(C(=O)c2ccc(S(=O)(=O)Cc3cc(F)ccc3F)c([N+](=O)[O-])c2)CC1`, the Potency is 16.4 µM (active).

Consider `CCn1c(SCC(=O)NC2CC2)nnc1-c1ccccc1OC`, for which the Potency result was “inactive”. Regarding `COc1cccc(NC(=O)N2CCCC2C(=O)NC2CCCCC2)c1` (centres undefined), the Potency entry is “inactive”.

For `O=S(=O)(Nc1ccc(-c2ccc(N3CCOCC3)nn2)cc1)c1cc(Cl)ccc1Cl`, the Potency result is “inactive”.

On to `COCCNC(=O)c1ccc2c(c1)N=C(C)c1cc(C)ccc1S2`, for which the Potency is 0.461 µM (active).

In the case of `OCCC1CN(Cc2ccc3nsnc3c2)CCN1C1CCCCC1` (centres undefined), the Potency result is “inactive”. In the case of `CS(=O)(=O)N1CCC2(CC1)CN(c1ccncc1)C2` it was “inactive”; in that of `COc1cc(COCC(O)CN2CCN(Cc3ccc4c(c3)OCO4)CC2)cc(OC)c1OC` (centres undefined), “inactive”; in that of `COc1ccc(F)cc1C(=O)C1CCCN(C(=O)CCc2ccccn2)C1` (centres undefined), 18.4 µM (active). In the case of `COc1ccc(COC(=O)c2n[nH]c3ccccc23)cc1F` it was “inactive”. In the case of `c1nc(COc2nsnc2N2CCOCC2)cs1` it was “inactive”; in that of `COC(=O)c1cc2c(N)c(C(=O)c3ccc(Cl)cc3)sc2nc1C(OC)OC`, 14.6 µM (active); in that of `CCN(CC)Cc1c(C(=O)OC)nnn1-c1nonc1N`, “inactive”. With `CCc1cccc(C)c1NC(=O)COC(=O)Cc1ccsc1`, the Potency entry is “inactive”. Turning to `CCOc1ccc(CCN2C(=S)N([C@@H](CC(C)C)CN3CCC[C@@H]3CN3C(=S)NC[C@@H]3Cc3ccc(O)cc3)C[C@@H]2CC(C)C)cc1`, the Potency was 23.1 µM (active).

On to `Cc1ccc(-c2nc(C#N)c(NCCCn3ccnc3)o2)cc1`, for which the Potency entry is “inactive”. As to `CCN1CCCC1CNC(=O)c1cc2cc(OC)c(OC)cc2[nH]1` (centres undefined), the Potency result was “inactive”. On to `COC(=O)c1cc(NC(=O)CCS(=O)(=O)c2cc(Br)cc3c2N(C(=O)C2CC2)CC3)cc(C(=O)OC)c1`, for which the Potency entry is “inactive”. In the case of `Cc1cc(C(=O)CC#N)c(C)n1CC(F)(F)F` it was “inactive”; in that of `CCN1CCN(c2ncnc3c2cnn3-c2ccc(C)c(C)c2)CC1`, 18.4 µM (active).

Turning to `O=S(=O)(c1ccc(Br)c2ccccc12)N1CCOCC1`, the Potency entry was “inactive”.

Turning to `COc1ccc(CCNC(=O)CCCCCNC(=O)N2CCn3c2nc2ccccc23)cc1OC`, the Potency result is “inactive”.

For the molecule `C/C=C/C=C/C(=O)O`, the Potency result was “inactive”. With `CC(=O)c1c(C)[nH]c(C(=O)OCC(=O)Nc2c(C)cccc2C)c1C`, the Potency was 13 µM (active).

For the molecule `O=C(Nc1ccccc1F)C1C2C=CC3(O2)C1C(=O)N(c1cccnc1)C3C(=O)NC1CCCCC1` (centres undefined), the Potency result was “inactive”. Take `COc1ccc(-n2nnnc2SCC(=O)Nc2ccccc2)cc1`: the Potency entry was “inactive”. For `CN(C)S(=O)(=O)c1ccc(C(=O)NCC(C)(C)N2CCOCC2)cc1`, the Potency result was “inactive”.

`COC(=O)c1cc(NC(=O)CN2CCN(C(C)=O)CC2)cc(C(=O)OC)c1`: the Potency result is “inactive”.

As to `CC(=O)Nc1cc2ccc(OC(C)=O)cc2oc1=O`, the Potency entry was “inactive”.

Consider `COC(=O)[C@]12CCCCC=C1N(CCC1=CCCCC1)C(=O)[C@H](CC(=O)N1CCSCC1)C2`, for which the Potency was 16.4 µM (active). With `CCn1nc(C(=O)NNC(=O)C2CSC3(C)CCC(=O)N23)c2ccccc2c1=O` (centres undefined), the Potency result was “inactive”. Take `CN1CCNC(=O)C1CC(=O)N1CC=C(c2ccc(F)cc2)CC1` (centres undefined): the Potency entry is “inactive”.

`O=S(=O)(Nc1ccccn1)c1cccc(S(=O)(=O)c2ccc(Cl)cc2)c1`: the Potency result was “inactive”. For the molecule `Cc1cc(C)c2c(n1)sc1c(=O)n(-c3ccccc3)c(=O)[nH]c12`, the Potency entry was “inactive”.

As for `O=c1[nH]snc1-c1c(Cl)cccc1Cl`, the Potency entry is “inactive”. Then `CC(C)(C)c1ccc(C(=O)C[n+]2cccc3cc(Cl)ccc32)cc1`, with 4.47 µM (active). As to `Cc1c(NC(=O)CSc2cccc3cccnc23)c(=O)n(-c2ccccc2)n1C`, the Potency is 23.1 µM (active).

For `N#Cc1nc(COc2ccc(-c3ccccc3)cc2)oc1NCc1cccnc1`, the Potency is 25.9 µM (active). In the case of `CCCC(C(=O)n1nc(C)cc1C)C(NS(=O)(=O)c1ccc(C)cc1)c1ccccc1` (centres undefined), the Potency was 23.1 µM (active). In the case of `Cc1ccc(S(=O)(=O)/N=C(/Nc2ccc3[nH]c(=O)[nH]c3c2)c2ccccc2)cc1`, the Potency entry is “inactive”. Regarding `CC(C)[C@@H](C(=O)O)N(Cc1cccc(CN([C@H](C(=O)O)C(C)C)S(C)(=O)=O)c1)S(C)(=O)=O`, the Potency result was “inactive”. Then `CCC(=O)Nc1sc(C(=O)Nc2ccccc2)c(C)c1C(=O)OC`, with “inactive”.

Source of the values: PubChem BioAssay AID686978 (National Center for Advancing Translational Sciences (NCATS), 2013).
